From PubChem BioAssay (NCATS) come the findings set out here.

Inconclusive results are not listed. The source made the active and inactive calls. Calls follow the shape of the dose curve; as a rule, active = well fitted curve in the direction sought with a large enough effect; inconclusive = small, poorly fitted or top-dose-only effect, or another doubt; inactive = no such curve, though single readings can be large; an effect the other way counts as inactive or inconclusive.

The nature of test [1]: S16 Schwann cell viability assay (CellTiter-Glo assay) (AID 624031).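 Also: cellular ATP luminescence as a viability measure; nearly all actives have a fitted effect of over 70% in size.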 In outline:
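This viability control uses native rat S16 Schwann cells grown in DMEM plus 10% FBS. After a 24 h compound treatment at 37 °C, CellTiter-Glo luminescence reports ATP content, scaled against DMSO-treated and cell-free wells.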

Test [2] deals with AA1029. Kind of test: qHTS profiling for inhibitors of Plasmodium falciparum proliferation (AID 504749). Also: nearly all actives have a fitted effect of over 60% in size. Also: potency is read from the fitted curve at half-maximal effect. To be noted: P. falciparum in erythrocytes, SYBR Green DNA, 72 h; series mostly up to 12.8 µM. In outline: (§1)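 Parasite proliferation within erythrocytes, 72 h exposure. Endpoint: SYBR Green I fluorescence after overnight lysis at room temperature. Controls: 0.29 uM artemisinin, DMSO.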

The test system of test [3] is ATS189. The test is described as above. Conditions: P. falciparum in erythrocytes, SYBR Green DNA, 72 h; series mostly up to 12.8 µM. In outline:
as §1

Test [4] deals with CP191. The test is described as above. To be noted: P. falciparum in erythrocytes, SYBR Green DNA, 72 h; series mostly up to 12.8 µM. In outline:
as §1

Test [5] has as its system CP192. Described as above. To be noted: P. falciparum in erythrocytes, SYBR Green DNA, 72 h; series mostly up to 12.8 µM. In outline:
as §1

For test [6], the system named is CP217. The description is as above. Conditions: P. falciparum in erythrocytes, SYBR Green DNA, 72 h; series mostly up to 12.8 µM. In outline: as §1
Test [7] deals with CP247. The description is as above. To be noted: P. falciparum in erythrocytes, SYBR Green DNA, 72 h; series mostly up to 12.8 µM. In outline:
as §1

For test [8], the system named is CP250. The description is as above. Conditions: P. falciparum in erythrocytes, SYBR Green DNA, 72 h; series mostly up to 12.8 µM. In outline: as §1
Test [9] has as its system CP260. The description is as above. Conditions: P. falciparum in erythrocytes, SYBR Green DNA, 72 h; series mostly up to 12.8 µM. In outline: as §1
For test [10], the system named is CP265. Described as above. To be noted: P. falciparum in erythrocytes, SYBR Green DNA, 72 h; series mostly up to 12.8 µM. In outline: as §1
For test [11], the system named is CP335. The description is as above. Conditions: P. falciparum in erythrocytes, SYBR Green DNA, 72 h; series mostly up to 12.8 µM. In outline:
as §1

Test [12] relates to DFO2036. The description is as above. Conditions: P. falciparum in erythrocytes, SYBR Green DNA, 72 h; series mostly up to 12.8 µM. In outline:
as §1

Test [13] has as its system DIV17. The description is as above. To be noted: P. falciparum in erythrocytes, SYBR Green DNA, 72 h; series mostly up to 12.8 µM. In outline:
as §1

Test [14] deals with Dd2. Described as above. To be noted: P. falciparum in erythrocytes, SYBR Green DNA, 72 h; series mostly up to 12.8 µM. In outline:
as §1

In test [15] the test system is ICS. Described as above. To be noted: P. falciparum in erythrocytes, SYBR Green DNA, 72 h; series mostly up to 12.8 µM. In outline:
as §1

Test [16] has as its system P93_24. Described as above. Conditions: P. falciparum in erythrocytes, SYBR Green DNA, 72 h; series mostly up to 12.8 µM. In outline:
as §1

For test [17], the system named is P94_40. Described as above. Conditions: P. falciparum in erythrocytes, SYBR Green DNA, 72 h; series mostly up to 12.8 µM. In outline:
as §1

Test [18] has as its system TAB113. Described as above. Conditions: P. falciparum in erythrocytes, SYBR Green DNA, 72 h; series mostly up to 12.8 µM. In outline: as §1
Test [19] deals with W2. The test is described as above. Conditions: P. falciparum in erythrocytes, SYBR Green DNA, 72 h; series mostly up to 12.8 µM. In outline:
as §1

Test [20] has as its system CP215. Described as above. To be noted: P. falciparum in erythrocytes, SYBR Green DNA, 72 h; series mostly up to 12.8 µM. In outline:
as §1

Consider `Nc1nc2ncc(CNc3ccc(C(=O)NC(CCC(=O)O)C(=O)O)cc3)nc2c(=O)[nH]1` (centres undefined), for which the result in [1] was inactive. Also, the Potency entry in [2], in [3], in test [4], in test [5], in test [6] and in test [7] was “inactive” in each case. For the same compound, the Potency entry in test [8], in test [9], in test [10], in test [11], in test [12] and in test [13] was “inactive” throughout. Moreover, the Potency entry in test [14], in [15], in test [16], in [17], in test [18] and in [19] was “inactive” throughout.

For the compound `COc1ccc2cc(C(C)CO)ccc2c1` (centres undefined), the result in test [1] was inactive. For the same compound, the Potency entry in test [2], in [3], in test [4], in test [5], in test [20] and in test [6] was “inactive” in each case. The Potency result in [7], in test [8], in [9], in test [10], in test [11] and in test [12] was “inactive” throughout. Besides, the Potency entry in [13], in [14], in test [15], in test [16], in test [17] and in test [19] was “inactive” throughout.

In the case of `C/C1=C2N=C(/C=C3N=C(/C(C)=C4\[N-]C(C)(C5N=C1C(C)(CCC(=O)NCC(C)OP(=O)([O-])O[C@H]1C(O)C(n6cnc7cc(C)c(C)cc76)O[C@@H]1CO)C5CC(N)=O)C(C)(CC(N)=O)C4CCC(N)=O)C(C)(CC(N)=O)C\3CCC(N)=O)C(C)(C)C/2CCC(N)=O.[CH2-]C1OC(n2cnc3c(N)ncnc32)C(O)C1O.[Co]` (some centres undefined), the compound was classed as inactive in test [1]. Also, the Potency entry in [2], in test [3], in test [4], in test [5], in test [20] and in test [6] was “inactive” each time. Moreover, the Potency entry in test [7], in test [8], in [9], in test [10], in [11] and in test [12] was “inactive” throughout. The Potency entry in test [13], in test [14], in test [16], in [17] and in test [18] was “inactive” each time.

Regarding `C[C@]1(c2ccccc2)OC(C(=O)O)=CC1=O`, the outcome in [1] was inactive. The Potency result in [2], in test [3], in test [4], in test [5], in test [20] and in test [6] was “inactive” throughout. For the same compound, the Potency entry in test [7], in [8], in [9], in [10], in [11] and in test [12] was “inactive” each time. Moreover, the Potency entry in [13], in test [14], in test [15], in test [16], in [17] and in [18] was “inactive” each time. In addition, the Potency entry in test [19] is “inactive”.

Regarding `COc1cc(C2c3cc4c(cc3C(O[C@@H]3OC5COC(c6cccs6)OC5C(O)C3O)C3COC(=O)C23)OCO4)cc(OC)c1O` (some centres undefined), the compound was classed as inactive in test [1]. In addition, the Potency in test [2] is 2240 nM (active); in test [3], 2240 nM (active); in test [4] it was 2240 nM (active); in test [5], 4260 nM (active); in [20], 4260 nM (active); in test [6], 2000 nM (active). The Potency was 2240 nM (active) in test [7]; 2000 nM (active) in test [8]; 1120 nM (active) in test [9]; 2820 nM (active) in [10]; 1690 nM (active) in [11]; 1120 nM (active) in test [12]. Moreover, the Potency in test [13] is 4260 nM (active); in [14] it was 1410 nM (active); in test [15], 1260 nM (active); in test [16], 1580 nM (active); in test [17] it was 1260 nM (active); in [18], 2240 nM (active). In addition, in [19], the Potency is 1200 nM (active).

Take `COc1ccc(CC(N)C(=O)NC2C(CO)OC(n3cnc4c(N(C)C)ncnc43)C2O)cc1` (centres undefined): the Potency in test [2] was 1000 nM (active); in test [3], 794 nM (active); in test [4], 891 nM (active); in test [5] it was 1070 nM (active); in test [20] it was 1070 nM (active); in [6] it was 794 nM (active). For the same compound, the Potency is 891 nM (active) in test [7]; 1260 nM (active) in test [8]; 891 nM (active) in test [9]; 891 nM (active) in test [10]; 757 nM (active) in [11]; 891 nM (active) in [12]. The Potency was 757 nM (active) in test [13]; 355 nM (active) in test [14]; 316 nM (active) in test [15]; 708 nM (active) in test [16]; 891 nM (active) in test [17]; 1000 nM (active) in test [18]. Besides, the Potency in [19] was 338 nM (active).

Turning to `CC1(C)OC2CC(=O)OC[C@@]23C1CC(=O)[C@]1(C)C3CC[C@@]2(C)C(c3ccoc3)OC(=O)C3O[C@@]321` (some centres undefined), the call in [1] was inactive. Also, the Potency result in test [2], in [3], in [4], in test [5], in test [20] and in [6] was “inactive” throughout. For the same compound, the Potency entry in [7], in test [8], in [9], in test [10], in [11] and in test [12] was “inactive” each time. Moreover, the Potency result in [13], in test [14], in test [15], in [16], in test [17] and in [18] was “inactive” throughout.

Turning to `CNC1C(OC2C(O[C@@H]3C(O)C(O)[C@@H](N=C(N)N)C(O)C3N=C(N)N)OC(C)[C@@]2(O)CO)OC(CO)C(O)C1O` (some centres undefined), the compound was called inactive in test [1]. Also, the Potency result in test [2], in test [3], in test [4], in test [5], in test [20] and in test [6] was “inactive” in each case. Further, the Potency result in test [7], in [8], in [9], in test [10], in [11] and in test [12] was “inactive” throughout. The Potency entry in test [13], in test [14], in test [15], in [16], in [17] and in [18] was “inactive” throughout. Also, the Potency entry in [19] was “inactive”.

`OCC1OC([S-])[C@H](O)C(O)C1O.[Au+]` (some centres undefined): the outcome in test [1] was inactive. In addition, the Potency result in test [2], in [3], in test [4], in test [5], in test [20] and in test [6] was “inactive” each time. Besides, the Potency result in test [7], in test [8], in test [9], in test [10], in test [11] and in [12] was “inactive” in each case. The Potency result in test [13], in test [14], in [15], in test [16], in [17] and in test [18] was “inactive” throughout.

As for `OCC1O[C@H](OC2C(CO)O[C@@](O)(CO)C2O)C(O)C(O)C1O` (some centres undefined), the outcome in test [1] was inactive. Also, the Potency result in test [2], in test [3], in test [4], in test [5], in test [20] and in test [6] was “inactive” each time. Moreover, the Potency entry in test [7], in [8], in test [9], in test [10], in [11] and in test [12] was “inactive” each time. The Potency entry in test [13], in test [14], in test [15], in test [16], in test [17] and in [18] was “inactive” throughout. Also, the Potency result in test [19] is “inactive”.

With `COc1ccc2cc1Oc1ccc(cc1)CC1c3c(cc4c(c3Oc3cc5c(cc3OC)CCN(C)C5C2)OCO4)CCN1C` (centres undefined), the Potency in [2] was 3550 nM (active); in test [3], 4470 nM (active); in test [4], 5010 nM (active); in [6], 8910 nM (active); in test [7] it was 5620 nM (active); in [9], 4470 nM (active). For the same compound, the Potency is 8910 nM (active) in [10]; 6010 nM (active) in test [11]; 7940 nM (active) in [12]; 7570 nM (active) in test [13]; 2240 nM (active) in [14]; 2820 nM (active) in test [15]. Also, the Potency was 6310 nM (active) in test [16], 8910 nM (active) in [17], 7080 nM (active) in test [18] and 1900 nM (active) in test [19].
